In PubChem BioAssay (Tox21):
Several values for one entry are separate records, joined by “and”; a condition that tells them apart may be missing. Equal entries are not always repeated. Records with an inconclusive call do not appear. More than one record can exist for a structure, and the calls need not agree. Activity calls are given as the source filed them. Unless noted, calls follow the shape of the full dose curve.

How the values were obtained:
[1] = qHTS assay to identify small molecule antagonists of the sonic hedgehog signaling (Shh) pathway (AID 1259369); also: nearly all actives have a fitted effect of over 45% in size; also: potency is read from the fitted curve at half-maximal effect
How it was run: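 NIH/3T3-derived Gli1-Luc reporter cells plated 4 h, dosed with compound, then stimulated with conditioned medium for 24 h at 37 C. Firefly luciferase luminescence read after 30 min with detection reagent at room temperature.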

[2] = biological target: Estrogen receptor beta (Homo sapiens) (UniProt Q92731); assay: qHTS assay to identify small molecule agonists of the estrogen receptor beta (ER-beta) signaling pathway (AID 1259377; active = well fitted activation curve with a large enough effect in the signal ratio in the repeat runs, not every such curve was filed as active; the % refers to the signal ratio)
How it was run: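 Agonist mode cell assay in GripTite HEK293T cells expressing an ER-beta fusion that drives beta-lactamase from an Upstream Activator Sequence; 16 hr compound exposure at 37C, then 2 h LiveBLAzer B/G FRET substrate at room temperature, fluorescence read-out.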

[3] = biological target: Androgen receptor (Homo sapiens) (UniProt P10275); assay: qHTS assay to identify small molecule agonists of the androgen receptor (AR) signaling pathway in the presence of an antagonist (AID 1259381); also: nearly all actives have a fitted effect of over 15% in size
How it was run: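 MDA-kb2 cells carrying MMTV-luciferase (AR/GR responsive), 3,000 cells/well, co-treated with 3.0 uM nilutamide final. Compounds at 15 concentrations, 16 hr at 37C without CO2. Luciferase luminescence read after 30 min with ONE-Glo.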

[4] = qHTS assay to identify small molecule antagonists of the estrogen receptor beta (ER-beta) signaling pathway - cell viability counter screen (AID 1259382; active = well fitted curve in the direction sought with a large enough effect in the repeat runs; an effect the other way counts as inactive or inconclusive; also: series mostly up to about 92 µM; nearly all actives have a fitted effect of over 55% in size)
How it was run: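 ER-beta-UAS-bla HEK293T cells in 2% charcoal-stripped FBS medium, treated with compound plus 1 nM 17-beta-estradiol for 16 h at 37C. Viability read by CellTiter-Glo luminescence after 30 min at room temperature in the same wells.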

[5] = biological target: Estrogen receptor (Homo sapiens) (UniProt P03372); assay: qHTS assay to identify small molecule agonists of the estrogen receptor alpha (ER-alpha) signaling pathway in the presence of an antagonist (AID 1259383); also: nearly all actives have a fitted effect of over 15% in size; also: potency is read from the fitted curve at half-maximal effect; as to activation: top concentration of the series differs between compounds
How it was run: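 VM7Luc4E2 cells express endogenous full-length ER-alpha with an ERE-luciferase reporter and were hormone-deprived for 5 days. Compounds at 15 concentrations were added with 10.0nM ICI-182,780 for 22hr at 37C. Luminescence was read with ONE-Glo.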

[6] = qHTS assay to identify small molecule agonists or antagonists of the thyroid stimulating hormone receptor (TSHR) signaling pathway - wild type cell line counter screen (AID 1259384)
How it was run: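 Wild-type Hek293 cells, 800/well, 18 h at 37C, then compound with Ro20-1724 for 30 min RT. cAMP by HTRF (cAMP-d2/anti-cAMP cryptate), 1 h RT, fluorescence read. 15 concentrations, triplicates.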

[7] = biological target: Thyrotropin receptor (Homo sapiens) (UniProt P16473); assay: qHTS assay to identify small molecule antagonists of the thyroid stimulating hormone receptor (TSHR) signaling pathway (AID 1259385); also: nearly all actives have a fitted effect of over 20% in size; also: potency is read from the fitted curve at half-maximal effect
How it was run: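 TSHR-HEK293 cells (800/well) plated 18 h, then compounds with Ro20-1724 and TSH at 1.5 ng/mL final, 30 min at room temperature. cAMP quantified by HTRF (cAMP-d2/anti-cAMP-cryptate, 1 h); 15 concentrations in triplicate.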

[8] = biological target: Estrogen receptor beta (Homo sapiens) (UniProt Q92731); assay: qHTS assay to identify small molecule antagonists of the estrogen receptor beta (ER-beta) signaling pathway (AID 1259378; active = well fitted inhibition curve with a large enough effect in the signal ratio in the repeat runs, not every such curve was filed as active; the % refers to the signal ratio; also: potency is read from the fitted curve at half-maximal effect)
How it was run: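 ER-beta-UAS-bla HEK293T cells in 2% charcoal-stripped FBS medium treated with compound plus 1nM final 17-beta-estradiol for 16 hr at 37C. Beta-lactamase reporter read by FRET substrate fluorescence after 2 hours at room temperature.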

[9] = qHTS assay to identify small molecule agonists of the androgen receptor (AR) signaling pathway in the presence of an antagonist - cell viability counter screen (AID 1259379; active = well fitted curve in the direction sought with a large enough effect in the repeat runs; an effect the other way counts as inactive or inconclusive; also: nearly all actives have a fitted effect of over 25% in size; also: potency is read from the fitted curve at half-maximal effect;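 as to activity change, negative = cytotoxicity: MDA-kb2 human breast cancer cells carrying an MMTV luciferase reporter; series mostly up to about 92 µM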)
How it was run: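 MDA-kb2 cells (MMTV-luciferase, AR/GR), 3,000/well, 5 h attachment, then 3.0 µM nilutamide (final) and compounds at 15 concentrations. Viability by CellTiter-Fluor fluorescence after 16 h at 37 °C, 0% CO2, in the reporter wells.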

[10] = qHTS assay to identify small molecule agonists of the estrogen receptor beta (ER-beta) signaling pathway - cell viability counter screen (AID 1259380; active = well fitted curve in the direction sought with a large enough effect in the repeat runs; an effect the other way counts as inactive or inconclusive; also: nearly all actives have a fitted effect of over 30% in size; also: potency is read from the fitted curve at half-maximal effect)
How it was run: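 ER-beta-UAS-bla HEK293T cells in medium with 2% charcoal-stripped FBS, pre-incubated 6 hr, then treated 16 hr at 37C. Cytotoxicity read in the same wells by CellTiter-Glo luminescence after 30 min at room temperature.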
% is scaled to controls: 0 for no effect and ±100 for the full control effect.

Estrogen receptor beta (Homo sapiens), sequence (Q92731 whole entry, looked up, the tested form may be a part): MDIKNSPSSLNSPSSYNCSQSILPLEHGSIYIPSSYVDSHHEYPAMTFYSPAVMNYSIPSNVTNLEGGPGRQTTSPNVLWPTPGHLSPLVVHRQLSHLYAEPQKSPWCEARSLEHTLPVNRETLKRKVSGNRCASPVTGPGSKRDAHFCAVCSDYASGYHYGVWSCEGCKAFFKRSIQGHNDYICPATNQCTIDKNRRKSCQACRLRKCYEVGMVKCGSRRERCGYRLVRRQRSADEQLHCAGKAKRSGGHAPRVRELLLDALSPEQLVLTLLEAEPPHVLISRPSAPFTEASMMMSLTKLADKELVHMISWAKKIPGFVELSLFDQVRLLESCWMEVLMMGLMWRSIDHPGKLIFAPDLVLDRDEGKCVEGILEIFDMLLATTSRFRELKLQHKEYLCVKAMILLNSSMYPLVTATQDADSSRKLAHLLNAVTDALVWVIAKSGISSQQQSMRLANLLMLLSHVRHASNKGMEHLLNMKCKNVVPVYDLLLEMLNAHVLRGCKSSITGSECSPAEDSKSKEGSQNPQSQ
Estrogen receptor (Homo sapiens), sequence (P03372 whole entry, looked up): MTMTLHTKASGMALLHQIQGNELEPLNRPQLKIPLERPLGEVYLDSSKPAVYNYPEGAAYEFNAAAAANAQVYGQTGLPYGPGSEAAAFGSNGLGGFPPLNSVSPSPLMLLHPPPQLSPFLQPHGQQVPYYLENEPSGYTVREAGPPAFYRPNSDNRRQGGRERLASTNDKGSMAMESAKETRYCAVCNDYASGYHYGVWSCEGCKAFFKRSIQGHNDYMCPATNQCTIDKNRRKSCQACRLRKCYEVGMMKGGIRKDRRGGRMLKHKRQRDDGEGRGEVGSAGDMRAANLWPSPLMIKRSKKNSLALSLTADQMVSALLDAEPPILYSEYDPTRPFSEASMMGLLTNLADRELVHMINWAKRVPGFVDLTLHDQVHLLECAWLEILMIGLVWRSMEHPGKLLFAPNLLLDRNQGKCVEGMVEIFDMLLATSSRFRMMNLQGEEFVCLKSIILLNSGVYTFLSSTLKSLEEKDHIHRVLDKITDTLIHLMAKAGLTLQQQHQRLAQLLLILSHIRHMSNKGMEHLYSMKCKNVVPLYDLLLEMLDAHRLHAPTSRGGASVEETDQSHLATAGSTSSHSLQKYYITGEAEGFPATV
Androgen receptor (Homo sapiens), sequence (P10275 whole entry, looked up): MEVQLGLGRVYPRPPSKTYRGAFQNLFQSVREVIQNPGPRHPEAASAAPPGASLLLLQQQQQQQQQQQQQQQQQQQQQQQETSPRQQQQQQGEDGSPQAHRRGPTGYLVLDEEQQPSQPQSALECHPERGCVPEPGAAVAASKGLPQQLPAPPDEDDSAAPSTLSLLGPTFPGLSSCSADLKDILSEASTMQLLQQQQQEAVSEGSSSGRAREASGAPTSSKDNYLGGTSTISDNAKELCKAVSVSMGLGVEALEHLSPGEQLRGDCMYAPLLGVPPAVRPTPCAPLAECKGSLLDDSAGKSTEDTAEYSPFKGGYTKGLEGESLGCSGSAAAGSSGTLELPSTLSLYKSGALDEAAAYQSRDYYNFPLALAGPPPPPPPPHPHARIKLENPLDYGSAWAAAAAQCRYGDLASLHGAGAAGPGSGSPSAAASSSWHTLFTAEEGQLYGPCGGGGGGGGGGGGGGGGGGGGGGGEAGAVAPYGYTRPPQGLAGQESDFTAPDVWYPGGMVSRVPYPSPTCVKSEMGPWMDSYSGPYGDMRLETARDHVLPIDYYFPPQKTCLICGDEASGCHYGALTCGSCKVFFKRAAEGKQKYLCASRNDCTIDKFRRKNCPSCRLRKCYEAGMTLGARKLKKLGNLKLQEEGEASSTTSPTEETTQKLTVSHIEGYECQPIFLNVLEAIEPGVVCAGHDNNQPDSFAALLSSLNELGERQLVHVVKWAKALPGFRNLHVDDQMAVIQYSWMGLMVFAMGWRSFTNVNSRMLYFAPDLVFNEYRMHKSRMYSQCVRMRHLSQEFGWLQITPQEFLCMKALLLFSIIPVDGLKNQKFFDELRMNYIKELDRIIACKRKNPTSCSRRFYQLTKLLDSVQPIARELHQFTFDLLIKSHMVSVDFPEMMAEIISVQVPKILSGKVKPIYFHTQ
Thyrotropin receptor (Homo sapiens), sequence (P16473 whole entry, looked up): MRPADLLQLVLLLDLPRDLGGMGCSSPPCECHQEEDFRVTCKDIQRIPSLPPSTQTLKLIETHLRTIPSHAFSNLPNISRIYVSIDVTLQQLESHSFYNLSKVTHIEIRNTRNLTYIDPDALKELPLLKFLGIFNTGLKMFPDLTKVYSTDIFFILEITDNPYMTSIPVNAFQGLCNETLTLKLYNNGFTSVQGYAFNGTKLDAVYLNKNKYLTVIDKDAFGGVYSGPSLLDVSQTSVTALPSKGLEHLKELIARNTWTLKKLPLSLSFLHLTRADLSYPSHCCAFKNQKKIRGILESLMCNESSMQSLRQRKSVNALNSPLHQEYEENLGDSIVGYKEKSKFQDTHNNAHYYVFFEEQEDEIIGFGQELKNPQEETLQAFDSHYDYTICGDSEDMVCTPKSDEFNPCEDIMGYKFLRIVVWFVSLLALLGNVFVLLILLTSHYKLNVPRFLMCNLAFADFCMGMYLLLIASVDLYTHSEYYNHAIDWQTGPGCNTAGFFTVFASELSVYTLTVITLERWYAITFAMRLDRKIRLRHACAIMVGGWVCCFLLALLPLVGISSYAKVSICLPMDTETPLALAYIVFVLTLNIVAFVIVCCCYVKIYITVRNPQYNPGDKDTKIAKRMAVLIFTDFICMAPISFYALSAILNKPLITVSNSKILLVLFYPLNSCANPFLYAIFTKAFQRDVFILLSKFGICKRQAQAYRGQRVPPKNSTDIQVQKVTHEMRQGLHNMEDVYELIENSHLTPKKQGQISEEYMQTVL

O=C(NC(=O)c1c(F)cccc1F)Nc1cc(Cl)c(Oc2ncc(C(F)(F)F)cc2Cl)c(Cl)c1
inactive: Potency [2] | Potency [3] | Potency [4] | Potency [5] | outcome [6] | Potency [7]
active: Potency [1] 23.3 µM

O=C(N[C@H](c1ccccc1)[C@@H]1CN2CCC1CC2)c1c(Cl)ccc(C(F)(F)F)c1Cl
inactive: Potency [2] | outcome [6] | Potency [7]
active: Potency [1] 13.9 µM | Potency [8] 39.2 µM

O=C(O)c1ccccc1C(=O)Nc1cccc2ccccc12
inactive: Potency [1] | Potency [2] | Potency [8] | Potency [9] | outcome [6] | Potency [7]

CC(C)(Cl)[N+](=O)[O-]
inactive: Potency [1] | Potency [2] | Potency [9] | Potency [10] | Potency [4] | outcome [6] | Potency [7]

NCC(CC(=O)O)c1ccc(Cl)cc1 (stereo not drawn)
inactive: activity change, negative = inhibition [1] 38.7% [at 0.349 µM] | activation [2] -2.59% [at 0.348 µM] | activity, negative = inhibition [8] 0.814% [at 0.349 µM] | activity change, negative = cytotoxicity [9] 0.676% [at 0.35 µM] | activity change, negative = inhibition [7] 2.95% [at 0.349 µM]

C[C@H]1CNCCc2ccc(Cl)cc21
inactive: Potency [1] | Potency [2] | Potency [8] | Potency [9] | Potency [5] | outcome [6] | Potency [7]

COCC(C)N(C(=O)CCl)c1c(C)csc1C (stereo not drawn)
active: Potency [1] 30.6 µM
inactive: Potency [2] | Potency [9] | Potency [5]

CCCCOC(=O)c1ccccc1C(=O)OCc1ccccc1
inactive and 19.3 µM (active): Potency [1]
inactive: Potency [2] | Potency [9] | Potency [4] | outcome [6] | Potency [7]
active: Potency [8] 6.1 µM and 9.15 µM

COP(=S)(OC)Oc1cc(Cl)c(I)cc1Cl
active: Potency [1] 38.6 µM
inactive: Potency [2] | Potency [9] | Potency [3] | Potency [4] | outcome [6]

CCCN(CCCl)c1c([N+](=O)[O-])cc(C(F)(F)F)cc1[N+](=O)[O-]
inactive: Potency [1] | Potency [2] | Potency [8] | Potency [9] | Potency [5] | outcome [6] | Potency [7]

O=C1c2ccccc2C(=O)C1C(=O)C(c1ccccc1)c1ccccc1
inactive: Potency [1] | Potency [2] | Potency [9] | Potency [4] | outcome [6] | Potency [7]
active: Potency [8] 23.7 µM

CC(C)(C)c1cc([N+](=O)[O-])cc([N+](=O)[O-])c1O
inactive: Potency [2] | Potency [4] | outcome [6] | Potency [7]
active: Potency [1] 6.84 µM | Potency [9] 15.3 µM

CCOP(=S)(OCC)Oc1cc(Cl)c(Br)cc1Cl
inactive: Potency [1] | Potency [2] | Potency [9] | Potency [3] | Potency [4] | Potency [5] | outcome [6] | Potency [7]

NS(=O)(=O)C(F)(F)C(F)(F)C(F)(F)C(F)(F)C(F)(F)C(F)(F)C(F)(F)C(F)(F)F
inactive: Potency [1] | Potency [2] | Potency [9] | Potency [3] | Potency [5] | Potency [7]
active: Potency [10] 68.6 µM

COC(=O)C(Cl)C(=O)OC
inactive: Potency [1] | Potency [2] | Potency [8] | Potency [10] | Potency [4] | Potency [5] | outcome [6] | Potency [7]

CCCC(Cn1cncn1)c1ccc(Cl)cc1Cl (stereo not drawn)
active: Potency [1] 17.2 µM
inactive: Potency [2] | Potency [9] | outcome [6]

CC(=O)c1cc2c(cc1C)C(C)(C)C(C)CC2(C)C (stereo not drawn)
inactive: Potency [1] | Potency [2] | Potency [9] | Potency [4] | outcome [6]
active: Potency [10] 61.1 µM

Oc1ccc(Cl)c(Cl)c1Cl
inactive: Potency [1] | Potency [2] | Potency [8] | Potency [9] | Potency [4] | outcome [6] | Potency [7]

OC(c1ccc(Cl)cc1)(c1ccc(Cl)cc1)c1cccnc1
inactive: Potency [2] | Potency [10] | Potency [3] | Potency [5]
active: Potency [1] 30.6 µM | Potency [8] 38.6 µM

Sc1ccccc1Cl
inactive: Potency [1] | Potency [9] | Potency [10] | Potency [3] | Potency [4] | Potency [5] | outcome [6]

CCCC(=O)Cl
inactive: Potency [1] | Potency [9] | Potency [10] | Potency [4] | Potency [5] | outcome [6]

CCOS(C)(=O)=O
inactive: Potency [1] | Potency [9] | Potency [10] | Potency [4] | Potency [7]

Cl/C=C\Cl
inactive: Potency [1] | Potency [9] | Potency [10] | Potency [4] | Potency [5] | outcome [6] | Potency [7]

Cc1ccccc1C(=O)Nc1cccc(OC(C)C)c1
active: Potency [1] 17.2 µM | Potency [10] 19.3 µM
inactive: Potency [8] | Potency [9] | Potency [3] | Potency [5] | outcome [6] | Potency [7]

O=C(C(Cl)(Cl)Cl)C(Cl)(Cl)Cl
inactive: Potency [1] | Potency [9] | Potency [10] | Potency [3] | Potency [4] | Potency [5]

BrCC(Br)C1CCC(Br)C(Br)C1 (stereo not drawn)
inactive: Potency [1] | Potency [9] | Potency [10] | Potency [4] | outcome [6]

O=NN1CCCCCC1
inactive: Potency [1] | Potency [9] | Potency [10] | Potency [3] | Potency [4] | Potency [5] | outcome [6]

COC1=CC(=O)O[C@@H](CCc2ccccc2)C1
inactive: Potency [1] | Potency [8] | Potency [9] | Potency [10] | Potency [3] | Potency [4] | outcome [6] | Potency [7]

Cn1cc[n+](C)c1 (tested in a mixture with another compound)
inactive: Potency [1] | Potency [9] | Potency [10] | Potency [4] | Potency [5] | outcome [6] | Potency [7]

c1cc2ccc3cccc4ccc(c1)c2c34
active: Potency [10] 32.1 µM | Potency [5] 64.1 µM
inactive: Potency [1] | Potency [9] | Potency [3] | Potency [7]

O=C1C(=O)c2cccc3cccc1c23
inactive: Potency [8] | Potency [9] | Potency [4] | Potency [5] | outcome [6]
active: Potency [1] 4.32 µM | Potency [10] 43.2 µM

CCOP(=S)(OCC)Oc1nc(Cl)c(Cl)cc1Cl
active: Potency [10] 38.6 µM | Potency [7] 27.4 µM and 54.5 µM
inactive: Potency [1] | Potency [8] | Potency [9] | Potency [3] | Potency [4] | Potency [5] | outcome [6]

N#Cc1ccc(Cl)cc1
inactive: Potency [1] | Potency [9] | Potency [10] | Potency [5] | outcome [6]
